Measured values from PubChem BioAssay AID1740 (National Center for Advancing Translational Sciences (NCATS), 2009).
Records with an inconclusive call do not appear. Where a call stands in place of a potency, no number is given. Values without a mark were called inactive. Active and inactive are the calls of the source. Calls come from the whole dose curve; as a rule, active = well fitted activation curve with a large enough effect; inconclusive = small, poorly fitted or top-dose-only effect; inactive = no such curve, though single readings can be large or run the other way.

Assay: Confirmation Concentration-Response Assay for Enhancers of SMN2 Splice Variant Expression
Details: HEK293 SMN2-exon7-luciferase splicing reporter, luminescence, 30-36 h; series mostly up to 46.1 µM
Source text: NIH Chemical Genomics Center [NCGC] NIH Molecular Libraries Probe Production centers Network [MLPCN] MLPCN Grant: R03 MH084179-01 Assay Submitter (PI): Elliot Androphy NCGC Assay Overview: Spinal muscular atrophy (SMA) is caused by insufficient levels of the survival motor neuron protein SMN. The SMN locus on chromosome 5q13 contains two inverted copies of SMN called SMN1 and SMN2 which are 99% identical at the amino acid level. SMN1 is a fully functional protein and SMN2 skips exon 7 90% of the time. Skipping of exon 7 produces non-functional protein product. 10% of the SMN2 protein includes exon 7 and is fully functional. In the SMA disease state, mutations in the SMN1 locus are the cause of the disease state. Because only 10% of SMN2 is of the fully functional form, it is not sufficient to overcome the deficiency produced by the loss of the SMN1 product. A therapy that either increase the amount of SMN2 product made or to increase the inclusion of exon 7 has been proposed for the treatment of SMA. We have designed an assay to identify small molecules that can increase the amount of functional SMN2 product by appending a luciferase reporter gene after the native SMN2 gene, such that inclusion of exon 7 in the expressed product places the luciferase sequence in frame, thus generating functional luciferase enzyme.
NCGC Assay Protocol Summary: This screen utilizes a luciferase reporter gene assay, combining the promoter with the major portion of the native SMN2 cDNA (exons 1 -7, intron 8 , exon 8 fused to luciferase) stably expressed in HEK293 cells. Compounds that increase luciferase signal presumably enhance expression of the functional SMN2 splice variant. Passaging media contained DMEM w/ glutamax (+phenol red) 10% FCS, 1x pen/strep, 200 ug/ml hygro, 1x sodium pyruvate. Assay media contained DMEM w/ glutamax (-phenol red) 10% FCS, 1x pen strep, 1x pyruvate Sequence, Parameter, Value, Description (1) Cells, 5 uL, 2000 cells/well, 1536 TC treated White solid bottom plate (2) Time, 10-12 hours, 37C 5% CO2 (3) Compound, 23 nl, MLSMR Library (4) Control Compound, 23 nL, Sodium butyrate st 4.5mM (final) conc (5) Time, 30-36 hours, 37C 5% CO2 (6) Reagent, 3 ul, One Glo (TM) from Promega (7) Time, 5-15 minutes, Room temp (8) Detector, Viewlux: luminescent read, 60 second integration, high speed 2x binning Keywords: Spinal muscular atrophy, SMA, SMN2, high throughput screening, MLSMR, MLPCN, NIH Roadmap, qHTS and NCGC

Row | Compound | Potency | activation
1 | CC(C)(C)n1nnnc1C(c1ccc2ncccc2c1)N1CCSCC1 (stereo not given) | inactive | –
2 | Clc1ccc(-c2nnc(-c3ccc(Br)cc3)c(N3CCSCC3)n2)cc1 | – | -10.7% [at 9.48 µM]
3 | Cc1ccc(C2c3c(oc4ccccc4c3=O)C(=O)N2CCCN2CCOCC2)o1 (stereo not given) | inactive | –
4 | COc1nc(-c2ccc(Cl)cc2)nnc1C | inactive | –
5 | Cc1ccc(-c2csc(NC(=O)C3CCN(S(=O)(=O)c4cccs4)CC3)n2)cc1 | inactive | –
6 | Cc1[nH]c2ccccc2c1-c1nc(-c2ccc(Cl)cc2)nnc1-c1ccccc1 | inactive | –
7 | CC1CN(c2nc(-c3ccc(Br)cc3)nnc2-c2ccccc2)CC(C)N1 (stereo not given) | – | -5.21% [at 9.48 µM]
8 | CN(Cc1ccccc1)Cc1c(F)cccc1F | inactive | –
9 | FC(F)(F)c1cccc(Oc2nc(-c3ccccc3)nnc2C(F)(F)F)c1 | inactive | –
10 | Nc1ccccc1-c1nnn(CC(=O)N2CCCc3ccccc32)n1 | inactive | –
11 | Cn1c(C(=O)NCc2cccs2)cc2oc3ccccc3c21 | 2820 nM (active) | –
12 | CN(C)CCCN(C(=O)c1cccs1)c1nc(-c2ccccc2)cs1 | inactive | –
13 | CCCc1sc(N2CCCC(C(N)=O)C2)nc1-c1ccccc1 (stereo not given) | inactive | –
14 | Clc1ccc(-c2nnc(-c3ccccc3)nc2N2CCSCC2)cc1 | – | 6.97% [at 9.48 µM]
15 | NC(=O)C1(N2CCCCC2)CCN(c2nc(-c3ccc(Br)cc3)cs2)CC1 | inactive | –
16 | OCCCNc1nc(-c2ccc(Cl)cc2)nnc1-c1ccc(Br)cc1 | inactive | –
17 | O=C(NCCCNCCCNC(=O)c1ccccn1)c1ccccn1 | inactive | –
18 | O=C1CCC(C(=O)Nc2cccc3ccccc23)N1 (stereo not given) | inactive | –
19 | O=C(NCc1cccs1)C(=O)NCC1OCCCN1S(=O)(=O)c1ccccc1 (stereo not given) | inactive | –
20 | O=c1[nH]c(=O)n(C2CCCO2)cc1Br (stereo not given) | inactive | –

Row | Compound | Potency | activation
21 | Brc1nc2ncnc(NCc3ccco3)c2[nH]1 | inactive | –
22 | O=C(NCCc1cn2ccsc2n1)c1cccs1 | inactive | –
23 | Clc1ccc(-c2nnc(-c3ccccc3)nc2-c2c[nH]c3ccccc23)cc1 | – | -10.1% [at 9.48 µM]
24 | CCOc1c(Cl)cc(C(=O)Nc2ccccc2C(=O)O)cc1Cl | 2820 nM (active) | –
25 | COCCCN1C(=O)C(=O)/C(=C(/O)c2ccc3c(c2)CC(C)O3)C1c1cccnc1 (stereo not given) | inactive | –
26 | COc1ccc(-c2csc(N3CCC(c4ccccc4)CC3)n2)cc1 | inactive | –
27 | O=[N+]([O-])c1ccc(-c2nnc(-c3ccccc3)c(N3CCOCC3)n2)cc1 | inactive | –
28 | NC(=O)N1c2ccccc2C=Cc2ccccc21 | inactive | –
29 | Cc1oncc1C(=O)Nc1ccc(C(F)(F)F)cc1 | 7080 nM (active) | –
30 | Clc1nc(NCc2cccs2)c2[nH]cnc2n1 | inactive | –
31 | COc1ccc(OC)c(-c2csc(N3CCC(c4ccccc4)CC3)n2)c1 | inactive | –
32 | Cc1ccc(-c2nnc(-c3ccccc3)c(-c3ccccc3)n2)cc1 | inactive | –
33 | FC(F)(F)c1nnc(-c2ccccc2)nc1Oc1ccccc1 | inactive | –
34 | O=C(Cc1c(F)cccc1Cl)N1CCN(C(=O)c2ccco2)CC1 | inactive | –
35 | COC(=O)C1=C(CN2CCc3ccccc32)NC(=O)NC1c1cc(C)ccc1C (stereo not given) | inactive | –
36 | COC(=O)C1=C(C)NC(=O)/C1=C\c1cc(C)n(-c2ccccc2F)c1C | inactive | –
37 | Cc1ccc(-c2nnc(-c3ccccc3)c(N3CCOCC3)n2)cc1 | – | 3.26% [at 9.48 µM]
38 | OCCCNc1nc(-c2ccc(Br)cc2)nnc1-c1ccc(Cl)cc1 | inactive | –
39 | CCC1=Nc2ccccc2-c2nnc(SC)nc2O1 | inactive | –
40 | Cn1cnc2c(NCc3ccco3)ncnc21 | inactive | –
